Out of some 220,000 compounds screened, about 16,000 (7.3%) were called active. About 25% were inconclusive and are not listed. This is one part of a sample in which actives are shown more often than they occur. A number with no mark means an inactive call. The call rests on the fitted dose curve; in most records, active means well fitted inhibition curve with a large enough effect (not every such curve was filed as active); inconclusive means small, poorly fitted or top-dose-only effect, or another doubt; inactive means no such curve, though single readings can be large or run the other way.
molecular target: Aldehyde dehydrogenase 1A1 (Homo sapiens) (UniProt P00352); test: qHTS Assay for Inhibitors of Aldehyde Dehydrogenase 1 (ALDH1A1); details: Purified ALDH1A1, NADH fluorescence, propionaldehyde substrate; series mostly up to 75.3 µM; activity, negative = inhibition: at the top concentration;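 on activity, negative = inhibition: plate controls were no enzyme wells and a reference inhibitor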
Potency means the concentration at half of the fitted maximal effect.

Aldehyde dehydrogenase 1A1 (Homo sapiens), sequence (P00352 whole entry, looked up): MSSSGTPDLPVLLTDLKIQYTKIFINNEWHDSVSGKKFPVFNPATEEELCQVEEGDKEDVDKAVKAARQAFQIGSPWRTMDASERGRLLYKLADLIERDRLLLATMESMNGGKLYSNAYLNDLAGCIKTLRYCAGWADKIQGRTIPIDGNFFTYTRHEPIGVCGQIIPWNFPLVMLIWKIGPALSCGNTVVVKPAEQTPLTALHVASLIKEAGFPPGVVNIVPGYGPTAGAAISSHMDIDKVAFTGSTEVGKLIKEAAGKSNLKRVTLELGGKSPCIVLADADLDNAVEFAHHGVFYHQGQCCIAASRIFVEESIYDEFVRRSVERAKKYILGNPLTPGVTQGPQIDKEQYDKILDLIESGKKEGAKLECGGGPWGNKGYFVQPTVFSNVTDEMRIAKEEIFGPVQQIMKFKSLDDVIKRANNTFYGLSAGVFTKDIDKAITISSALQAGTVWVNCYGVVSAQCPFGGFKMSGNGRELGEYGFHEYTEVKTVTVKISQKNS

Row | Structure (SMILES) | activity, negative = inhibition [%] | Potency
1 | CCc1ccc2c(c1)C1(NN=C(c3ccccc3)S1)C(=O)N2 (configuration not stated) | – | 28.2 µM (active)
2 | CCOC(=O)c1ccc(N2C(=O)CC(N3CC(C)OC(C)C3)C2=O)cc1 (configuration not stated) | – | 7.94 µM (active)
3 | COc1ccccc1C(=O)N1CC2(C)CC1CC(C)(C)C2 (configuration not stated) | -6.45 | –
4 | CCOc1cc(/C=C2/N=C(c3ccc(C(C)(C)C)cc3)OC2=O)cc(Cl)c1OS(C)(=O)=O | – | 22.4 µM (active)
5 | CN1CCC(=NNC(=O)c2ccc(N(Cc3ccc(Cl)cc3)S(C)(=O)=O)cc2)CC1 | – | 8.91 µM (active)
6 | Nc1cc(=O)nc(SCc2ccccc2)n1Cc1ccco1 | 12.6 | –
7 | COC(C)C(C(=O)OCC1=CCN2CC[C@H](O)[C@@H]12)C(C)C (some centres not stated) | 10.3 | –
8 | COc1ccc(C(c2nnnn2C2CCCCC2)N2CCN(c3ccccc3F)CC2)cc1 (configuration not stated) | -12.1 | –
9 | O=C(c1ccc(Cl)cc1)c1cnc(Nc2ccccc2)s1 | 9.26 | –
10 | CC(=O)Nc1ccc(C(=O)OCC(=O)Nc2ccc([N+](=O)[O-])cc2C(F)(F)F)cc1 | -0.0444 | –
11 | CSc1ccccc1NC(=O)Cc1ccc(Br)cc1 | 5.36 | –
12 | CCNC(=O)NNC(=O)C1CC(c2cccs2)=NO1 (configuration not stated) | 6.63 | –
13 | COc1ccc(Cl)cc1NC(=O)CNc1ccccc1F | – | 31.6 µM (active)
14 | O=C(NCc1ccc2c(c1)OCO2)c1sccc1Br | -7.89 | –
15 | Cc1cccc(C(=O)Nc2ccc(CC(=O)O)cc2)c1 | -3.62 | –
16 | O=C(O)Cc1ccc(NC(=O)c2cccs2)cc1 | 15.9 | –
17 | O=c1c2ccccc2nc(CSc2nnnn2-c2ccccc2)n1-c1ccccc1 | -17.7 | –
18 | CC1CCCN(CCOCCOc2ccccc2-c2ccccc2)C1 (configuration not stated) | -14 | –
19 | COC(c1ccccc1)c1nnc(CCC(=O)N2CCN(CCOc3ccccc3)CC2)o1 (configuration not stated) | 6.64 | –
20 | O=C(Nc1n[nH]c(C(F)(F)F)n1)c1cccs1 | – | inactive
21 | CCNC(=O)COC(=O)CCNC(=O)c1cccc(C)c1 | 1.01 | –
22 | Nc1ccccc1N | 6.38 | –
23 | Cc1nc2cnc(Nc3ccccc3)nc2n(Cc2ccc(F)cc2)c1=O | -0.0659 | –
24 | COCCCNC(=O)C1CCC(CNS(=O)(=O)c2ccc(OC)cc2)CC1 (configuration not stated) | -3.23 | –
25 | CCOC(=O)CCNC(=O)N1CCCC(C(=O)c2ccccc2SC)C1 (configuration not stated) | 5.76 | –
26 | O=C(CSc1ccc(-c2ccco2)nn1)NCc1ccc2c(c1)OCO2 | – | 3.55 µM (active)

Row | Structure (SMILES) | activity, negative = inhibition [%] | Potency
27 | Cc1csc(NC(=S)Nc2cccc(Cl)c2)n1 | -11 | –
28 | CC(C)(C)C(=O)NCCCNc1ccc([N+](=O)[O-])cc1 | -7.51 | –
29 | O=C(NCc1ccccc1Cl)C1CCCO1 (configuration not stated) | 2.19 | –
30 | CC(C)(C)NC(=O)C(=O)NN=C1CCCCCCC1 | 6.41 | –
31 | CCC(C)(C)n1nnnc1C(c1cccs1)N1CCN(Cc2ccccc2)CC1 (configuration not stated) | -3.94 | –
32 | Cc1c(NC(=S)Nc2ccccc2)c(=O)n(-c2ccccc2)n1C | -0.293 | –
33 | COc1cccc(OC)c1C(=O)NC(=S)Nc1ccc(N2CCOCC2)c(Cl)c1 | -9.29 | –
34 | Cc1ccc(F)c(NC(=O)CCc2ccccc2)c1 | -2.03 | –
35 | O=C(O)CSc1nnc(-c2ccc3c(c2)OCO3)n1-c1ccccc1 | 6.9 | –
36 | CSc1nc(C)nc(C2CC2)c1C#N | -9.62 | –
37 | CCOc1ccc(N(CC(=O)NCc2ccc(OC)cc2)S(=O)(=O)c2c(C)noc2C)cc1 | -6.14 | –
38 | O=C(/C=C/c1cccc([N+](=O)[O-])c1)NCCSCc1ccco1 | – | 20 µM (active)
39 | CC(C)C(=O)NCc1cc(-c2ccc(Cl)cc2)no1 | 14.5 | –
40 | N#Cc1ccc(CSc2nnc3ccccn23)cc1 | 11.3 | –
41 | CCOc1ccccc1-n1c(SCC(=O)N2CCCC2)nnc1-c1ccoc1C | 5.97 | –
42 | CCOC(=O)c1c(NC(=S)NC(=O)c2ccco2)sc2c1CCCC2 | 18.1 | –
43 | FC(F)Oc1ccc(NC(=S)NCc2ccco2)cc1Cl | – | 14.1 µM (active)
44 | Cc1ccc(S(=O)(=O)NC(=O)Nc2nc(-c3ccc(F)c(F)c3)cs2)cc1 | 4.72 | –
45 | O=C(NCc1ccc(F)cc1)C(c1ccccc1)N(C(=O)c1csnn1)C1CC1 (configuration not stated) | -7.36 | –
46 | O=C(CSc1nc2cc3c(cc2c(=O)n1CCC1=CCCCC1)OCO3)NCc1ccco1 | 3.46 | –
47 | CCOC(=O)CN(C)S(=O)(=O)c1ccc(-c2cc(C(=O)OC)sc2C(F)(F)F)cc1 | – | 5.97 µM (active)
48 | CN(C)/C=C/C(=O)c1cnc2sccn2c1=O | 6.38 | –
49 | CC(Sc1nncn1C)C(=O)Nc1cc(C(F)(F)F)ccc1N1CCOCC1 (configuration not stated) | 8.74 | –
50 | O=C(COC(=O)c1cc(S(=O)(=O)N2CCCCC2)ccc1Cl)NCc1ccco1 | 0.76 | –
51 | Cc1cccc(C(=O)N2CCc3c([nH]c4ccccc34)C2CC(C)C)n1 (configuration not stated) | 3.83 | –
52 | O=C(N/N=C/c1ccc(Cl)cc1)c1nc2ccc([N+](=O)[O-])cc2c(=O)[nH]1 | -8.44 | –
